Assay results taken from publication PMC5540273 (PLoS ONE, 2017).

Legend:
Details in all cases: concentration: 1 μM, replicates: in singlicate; n = 1
[1] = tested on: T1, JNK1
T1 construct: gene MAPK8

[2] = tested on: T2, JNK2
T2 construct: gene MAPK9

[3] = tested on: T3, JNK3
T3 construct: gene MAPK10

[4] = tested on: KIT-autoinhibited
[5] = tested on: KIT
[6] = tested on: LATS1
[7] = tested on: LATS2
[8] = tested on: LCK
[9] = tested on: LIMK1
[10] = tested on: LIMK2
[11] = tested on: T4, LKB1
T4 construct: gene STK11

[12] = tested on: T5, LOK
T5 construct: gene STK10

[13] = tested on: LRRK2
[14] = tested on: LTK
[15] = tested on: LYN
[16] = tested on: T6, LZK
T6 construct: gene MAP3K13

[17] = tested on: MAK
[18] = tested on: MAP3K15
[19] = tested on: MAP3K1
[20] = tested on: MAP3K2
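Further: KINOMEscan kinase panel screen.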

SMILES	%Inh [1] [%]	%Inh [2] [%]	%Inh [3] [%]	%Inh [4] [%]	%Inh [5] [%]	%Inh [6] [%]	%Inh [7] [%]	%Inh [8] [%]	%Inh [9] [%]	%Inh [10] [%]	%Inh [11] [%]	%Inh [12] [%]	%Inh [13] [%]	%Inh [14] [%]	%Inh [15] [%]	%Inh [16] [%]	%Inh [17] [%]	%Inh [18] [%]	%Inh [19] [%]	%Inh [20] [%]
c1ccc(-c2ccc3c(-c4ccnc(Nc5ccc6c(c5)OCCO6)n4)cnn3n2)cc1 [GW818941]	28	4	8	0	10	11	0	22	27	0	0	17	29	0	0	0	100	11	1	0
COc1ccc(Nc2nccc(N3CCC(NC(=O)Nc4ccc5c(c4)OCO5)C3)n2)cc1 (centres unmarked) [GSK1379745]	18	20	20	0	48	0	0	24	0	26	4	0	1	18	1	39	20	3	12	14
FC(F)(F)c1ccc(-c2nn3ncccc3c2-c2ccnc(Nc3cccc(C(F)(F)F)c3)n2)cc1 [GW828205]	0	0	0	2	43	0	0	25	0	0	0	16	17	0	0	0	22	0	0	0
Cn1ccc2ncnc(Oc3ccc(NC(=O)Nc4cccnc4)c(Cl)c3)c21	0	0	0	0	98.7	23	0	0	0	0	11	35	0	6	5	0	0	0	0	0
Clc1cc(Nc2ncnc3cc[nH]c23)ccc1OCc1ccccn1	31	40	53	11	38	14	29	7	0	0	10	30	0	14	15	0	42	46	7	2
O=C(c1ccc(-c2cc(-c3c[nH]nc3-c3ccccn3)ccn2)cc1)N1CCCC1 [GW792479]	27	0	0	0	11	0	0	3	0	0	0	0	10	0	0	0	0	0	0	0
Cc1ccc(NC(=O)c2cccc(C#N)c2)cc1-c1ccc(C(=O)Nc2ccncc2)cc1 [GSK1398463]	25	16	17	13	100	19	0	83	28	14	0	0	28	0	69	0	36	0	12	0
N#Cc1ccc(Oc2ccc(Nc3ncnc4cc[nH]c34)cc2Cl)cc1	58	9	20	3	31	22	23	0	13	0	29	18	0	6	0	0	13	43	0	9
COc1ccc(NC(=O)Nc2ccc(C)c(-c3ccc(C(=O)Nc4ccncc4)cc3)c2)cc1 [GSK1398475]	5	4	0	0	100	0	6	47	0	22	0	0	0	7	34	0	10	0	0	0
Cc1cc(N2CCC(NS(=O)(=O)c3ccc(F)cc3)CC2)nc(Nc2cccc(C#N)c2)n1.O=C(O)C(F)(F)F [GSK1653537]	16	17	0	0	0	0	0	10	0	0	0	0	20	5	0	0	17	3	7	60
